Sm TGR block: inhibitors of Schistosoma mansoni thioredoxin glutathione reductase | Potency, µM (doses to about 114 µM), inactives show at the top dose activity change, negative = inhibition, hits mostly inhibitors | purified TGR, DTNB reduction, TNB absorbance 405 nm | AID 485364 | 360,000 compounds, 3% hits; further: potency means the concentration at half of the fitted maximal effect; on the % scale 0 is the no-effect control and ±100 the full control effect; nearly all actives have a fitted effect of over 60% in size
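Kinetic colorimetric format: TGR-catalysed, NADPH-driven DTNB reduction monitored via TNB absorbance. Enzyme dispensed at 20 nM; compound exposure 15 min at room temperature before reaction start.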
NS1 inh: inhibitors of influenza NS1 protein function; 270,000 compounds, 0.4% hits; AID 2326; Potency, µM (series often up to 46.1 µM), without a hit: at the highest dose activity, positive = more growth; calls by dose curve; further: potency means the concentration at half of the fitted maximal effect; actives are rising curves; nearly all actives have a fitted effect of over 50% in size
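Compounds were scored for reversing the slow growth caused by influenza A NS1 in S. cerevisiae, measured by optical density at 600 nm. Assay medium contained 2% galactose at pH 6.0; NS1-free yeast of the same strain were the positive control.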
Pf growth 96h: inhibits malaria parasite growth, 96 h; P. falciparum luciferase reporter growth, 96 h; Potency, µM (series often up to 28.7 µM), without a hit: top-dose activity change, negative = inhibition, most hits filed as inhibitors; 320,000 compounds, 6.9% hits; AID 504834; further: potency means the concentration at half of the fitted maximal effect; on the % scale 0 is the no-effect control and ±100 the full control effect
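Luminescence readout: decreased luciferase signal marks inhibited growth of reporter-expressing P. falciparum in infected red cells (2% hematocrit, 0.05% parasitemia final), exposed to compound two generations (96 h, 37 C, 5% CO2).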
Pf growth 48h: P. falciparum growth inhibition at 48 hours (one generation); P. falciparum luciferase growth in erythrocytes, 48 h; 310,000 compounds, 5.9% hits; Potency, µM (titrated, usually from 28.7 µM), inactives show top-dose activity change, negative = inhibition, hits mostly inhibitors; further: potency means the concentration at half of the fitted maximal effect; on the % scale 0 is the no-effect control and ±100 the full control effect
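A one-generation exposure of luciferase-tagged malaria parasites in RPMI 1640/Albumax erythrocyte culture, 37 C and 5% CO2. Inhibition is inferred from decreased luminescence after adding detection reagent.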
CHX counter: counter-screen hit for Shiga toxin inhibitors, cycloheximide; cell reporter, cycloheximide protein synthesis inhibition counterscreen; max response, %; 300,000 compounds, 12% hits; in the data active means max response mostly above about 13%, no sharp cut-off; inactive means mostly below about 14%; further: read at 38.3 µM for the half of the compounds with a filed dose; 0% is about no effect
Shiga inhibitor: Shiga toxin inhibition; Vero cells, Shiga toxin protein synthesis inhibition reporter; inhibition, % at 38.7 µM; 290,000 compounds, 9.2% hits; AID 2315; in the data active means inhibition mostly above about 28%, no sharp cut-off; inactive means mostly below about 43%; further: 0% is about no effect
An asterisk follows results filed as active; i = inactive; ? = inconclusive; nt = not tested or not shown; ! = repeats disagree. Rows were chosen to be rich in hits. Some 21% of all compounds tested hit in one or more screens of this group. Unless noted, the call rests on the fitted dose curve; in most records, active means well fitted curve in the direction sought with a large enough effect; inconclusive means small, poorly fitted or top-dose-only effect, or another doubt; inactive means no such curve, though single readings can be large; an effect the other way counts as inactive or inconclusive.

SMILES | Sm TGR block | NS1 inh | Pf growth 96h | Pf growth 48h | CHX counter | Shiga inhibitor
Cc1cccc(NC(=O)C(=O)NCc2ccc3c(c2)OCO3)c1C | 0% | 1% | 22% | 18% | -1 | -4
COCc1cccc(NC(=O)CCc2ccccc2)c1 | nt | -9% | -13% | 50% | 18* | 49*
CCOC(=O)Nc1nnc(/C=C/c2ccc(OC)cc2)s1 | 0% | 0% | 1% | 23% | 24* | 3
CCOc1ccc(CCNC(=O)CN2CCN(Cc3ccc(F)cc3)C2=O)cc1OCC | 7% | -1% | -3% | nt | -1 | -3
OCC1(CCc2ccccc2)CCN(Cc2cc(F)ccc2-n2cccn2)CC1 | 31% | -5% | 34% | ? | 1 | -29
O=C(CCN1CCN(CCO)CC1)N1c2ccccc2Sc2ccc(C(F)(F)F)cc21 | -14% | -2% | ? | ? | -2 | -9
CC1CCc2nc(NC(=O)c3ccc(S(=O)(=O)N4CCCc5ccccc54)cc3)sc2C1 (centres undefined) | 0% | 0% | ? | ? | -4 | -4
Cn1c(SCc2cccc(F)c2)nnc1-c1ccccn1 | ? | -21% | -9% | 61% | 36* | 58*
O=C(O)c1ccc(NC(=S)NC2CCCCC2)cc1 | -7% | 19% | ? | 26% | 7 | 10
C=CCNC(=O)/C(C#N)=C/c1ccc(C)o1 | ? | -2% | 11% | 10% | 13 | 32
Cc1ccc(N2C(=O)Nc3ccccc3C2(O)C(=O)N2CCN(c3ccccn3)CC2)cc1C (centres undefined) | -1% | nt | ? | ? | 7 | -8
CCOC(=O)c1cn2nc(Oc3ccc(C)cc3)ccc2n1 | 1% | -1% | -3% | ? | 43* | 98*
CC(=O)C(C(C)=O)C(c1ccccc1)c1nc2ccccc2[nH]c1=O (centres undefined) | 5% | 0% | 19% | 10% | 8 | 5
O=C(CC(=O)c1ccccc1)Nc1cc([N+](=O)[O-])ccc1Cl | 15% | ? | -9% | 0% | 16* | 67
CC(C)OC(=O)c1ccc(NC(=O)c2cccc(-n3cnnn3)c2)cc1 | -3% | nt | ? | 12µM* | nt | nt
COC(=O)C1=C(CSc2nc3c(cc2C#N)CN(C)CC3)OC(N)=C(C#N)C1c1ccccc1F (centres undefined) | 0% | ? | 12µM* | ? | 10 | -40
Cc1ccc(NC(=S)/C(=C(\[O-])c2ccc(Cl)s2)[n+]2cccc(CO)c2)cc1C | ? | nt | ? | 25% | 40* | 68*
CS(=O)(=O)N(CC(=O)Nc1ccc2c(c1)OCO2)c1ccc(Cl)cc1 | -16% | 11% | -24% | 9% | 36* | 116*
Cc1cc(C)c(C#N)c(SCC(=O)Nc2nonc2N)n1 | 18% | -4% | 21% | 23% | 29* | 72*
COC(=O)C1=C(c2cccc(Cl)c2)C[C@@H]2CC[C@H]1N2C(=O)NCC1CC1 | -8% | nt | -12% | ? | nt | nt
COC(=O)C1=C(c2ccc3ccccc3c2)C[C@@H]2CC[C@H]1N2C(=O)NCc1ccc(F)cc1 | -9% | nt | ? | 8.3µM* | nt | nt
O=C1C(=O)N(CCN2CCOCC2)C(c2ccccn2)/C1=C(/O)c1ccccc1 (centres undefined) | ? | 5% | 3% | 18% | 30* | 109*
Cc1ccccc1Nc1cc(=O)oc2ccccc12 | -5% | -47% | 13µM* | nt | 7 | 17
Cc1ccc2nc(-c3cccc(NC(=O)c4ccc5c(c4)OCCO5)c3)oc2c1 | -22% | -3% | 6% | 138% | 20* | 34
CCc1ccc(NC(=O)c2nc(S(=O)(=O)Cc3ccccc3)ncc2Cl)cc1 | 6.3µM* | -21% | ? | 42% | -8 | -10
SMILES | Sm TGR block | NS1 inh | Pf growth 96h | Pf growth 48h | CHX counter | Shiga inhibitor
COc1cccc(N2C(=O)CC(N3CCN(CCN=CC4=C(O)CC(C)(C)CC4=O)CC3)C2=O)c1 (centres undefined) | nt | -4% | -2% | -12% | -4 | -12
CS(=O)(=O)NCCNC(=O)c1cc(OCC(F)(F)F)ccc1OCC(F)(F)F | 17% | nt | 6% | 39% | -8 | 21
CCOc1cccc(N2C(=O)CC(N3CCN(c4nc5ccccc5s4)CC3)C2=O)c1 (centres undefined) | ? | 6% | ? | ? | 1 | -2
COc1ccc(NC(=O)Nc2ccc3nccnc3c2)cc1 | -2% | -6% | ? | 104% | 22* | 80
O=C(O)c1cccc(N2C(=O)c3cccc4cccc(c34)C2=O)c1 | 2% | 12% | -18% | -3% | 7 | 6
COC(=O)C1=C(c2ccc(F)cc2OCc2ccccc2)C[C@@H]2CC[C@H]1N2C(=O)NCc1cccc(OC)c1 | -2% | nt | ? | 9.3µM* | nt | nt
CC(=O)Oc1ccc(-c2csc(Nc3ccc(Cl)cn3)n2)cc1 | 2% | -78% | 11% | -4% | 42* | 39*
CCC(=O)N1CCc2cc(Br)cc(S(=O)(=O)N3CCCC(C(=O)O)C3)c21 (centres undefined) | -5% | 5% | 26% | -11% | -5 | 1
CCc1ccccc1NC(=O)C1CCCN(S(=O)(=O)c2c(C)noc2C)C1 (centres undefined) | 4% | -57% | -29% | ? | -2 | -4
C=C(C)Cn1c(=O)c2c(nc3n2CCCN3Cc2ccccc2)n(C)c1=O | -10% | -4% | ? | ? | -4 | -3
Cc1ccc2c(c1)nnn2C1CCN(C(=O)NC23CC4CC(CC(C4)C2)C3)CC1 | 3% | 5% | 60% | 9% | -2 | -7
CCNc1nc(Oc2ccc(=O)n(-c3ccccc3)n2)nc(N(C)C)n1 | 6% | 8% | 2.6µM* | -14% | -5 | -11
Cc1ccccc1C(=O)N1CCC(C(=O)N(C)CC(=O)Nc2cccc(F)c2)CC1 | 3% | 11% | -29% | ? | 2 | -5
O=C(NC1(C(F)(F)F)N=C(c2ccccc2)N(Cc2ccccc2)C1=O)c1ccc(F)cc1 (centres undefined) | 0% | nt | nt | nt | nt | nt
O=C(CC(Nc1ccccc1)C(=O)O)c1ccccc1 (centres undefined) | 2.2µM* | -56% | nt | 174% | 37* | 139*
Cc1ccc(NC2c3ncccc3C(=O)N2C2CCCCC2)cc1C (centres undefined) | -7% | 2% | 33% | 10µM* | 7 | 17
Cc1cc(C)c(NC(=O)COC(=O)Cc2cccs2)c(C)c1 | -3% | nt | 20% | -10% | nt | nt
CCOc1ccc(CNC(=O)CCn2nc(C)c3c(C)n(-c4ccccc4)nc3c2=O)cc1 | 8% | nt | nt | nt | nt | nt

Bioassay records as filed in PubChem.
